From PubChem BioAssay (NCI)
This is part of a sample that, as a whole, favours compounds with a hit. Of some 79,000 tested, about 15% had one in any assay. Calls of active or inactive are those of the source. Cut-off read from the data, not from the text of the source: active = growth inhibition above about 70%; inactive = the rest.

Assay: NCI Yeast Anticancer Drug Screen. Data for the mlh1 rad18 strain (AID 175)
Conditions: S. cerevisiae mlh1 rad18 strain growth inhibition; at 50.0 µM; stronger effect = higher value
In short: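 Steps: expose repair-defective yeast to compound; measure growth; express inhibition against vehicle-treated controls.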

Row | Compound | growth inhibition
1 | FC(F)(F)c1ccc(C2ON=C(c3ccccc3)N2C23CC4CC(CC(C4)C2)C3)cc1 (configuration not stated) | 1.25% (inactive)
2 | Fc1ccc(NC(=S)NCCN2CCCC2)cc1 | -4.3% (inactive)
3 | C/C=C/C(=O)N(CC)CC | 10.8% (inactive)
4 | CC1CC[N-]C(N)N1.CC1CC[N-]C(N)N1.[Cl][Pd][Cl] (configuration not stated) | -7.1% (inactive)
5 | NNC(=O)NN1C(=O)c2cc(S(=O)(=O)O)cc3c(N)c(S(=O)(=O)O)cc(c23)C1=O | 10.3% (inactive)
6 | O=c1[nH]cc(CNC2CCCCC2)c(=O)[nH]1 | 8.2% (inactive)
7 | CCOC(Nc1ccccc1[N+](=O)[O-])C(=O)c1ccccc1 (configuration not stated) | 12.7% (inactive)
8 | O=S(=O)(O)SCCCNCCCCCCCCNCCCSS(=O)(=O)O | 3.45% (inactive)
9 | COc1ccc2c(c1)C=C(C(C)(C)C)NS2(=O)=O | 63.4% (inactive)
10 | CCN(CC)c1ccc(/C=N\NC(=S)N/N=C/c2ccc(N(CC)CC)cc2)cc1 | -1.1% (inactive)
11 | CCCCCCCCCCCCCCCC(=O)N(CCCCCCCCCCC(=O)O)CC(O)C(O)C(OC1OC(CO)C(O)C(O)C1O)C(O)CO (configuration not stated) | -15.8% (inactive)
12 | CCOC(=O)c1cnc(SC)nc1Nc1ccc(Cl)cc1 | -31.2% (inactive)
13 | CCCCCCCCSC1=NS(=O)(=O)c2ccccc21 | 31.1% (inactive)
14 | Cc1nc(C)c(C(=O)NNC(=O)Cc2ccccc2)cc1C(=O)NNC(=O)Cc1ccccc1 | -32.4% (inactive)
15 | O=C(C(c1ccccc1)C(C(=O)N(Cc1ccccc1)Cc1ccccc1)c1ccccc1)N(Cc1ccccc1)Cc1ccccc1 (configuration not stated) | 28.3% (inactive)
16 | CCCC(CCC)(C(=O)OCC)C(=O)OCC | 0.65% (inactive)
17 | CCCCOC(=O)c1ccc(OC(=O)Nc2ccccc2)cc1 | 3.7% (inactive)
18 | O=C(NC12CC3CC(CC(C3)C1)C2)C(=O)c1c[nH]c2ccc(Br)cc12 | -52.4% (inactive)
19 | O=C1C(=Cc2ccc(Cl)c(Cl)c2)C([O-])=C([P+](c2ccccc2)(c2ccccc2)c2ccccc2)C([O-])=C1[P+](c1ccccc1)(c1ccccc1)c1ccccc1 | -19.6% (inactive)
20 | N#C/C(=N/Nc1nc[nH]c1C(N)=O)C(=O)Nc1ccccc1 | 26.1% (inactive)
21 | CCOC(=O)C(C(=O)OCC)C(=O)c1cc(OC)c(OC)c(OC)c1 | 6.5% (inactive)
22 | Cc1cc(C(N)=O)c(C(N)=O)c(Cl)n1 | -10.7% (inactive)
23 | O=C(/C(N=Nc1ccccc1)=C(\O)c1ccccc1)c1ccccc1 | -6.2% (inactive)
24 | CN(C)CCSSCCN(C)C | -3.55% (inactive)
25 | CCCCOC(=O)C1CC2OC2CC1C(=O)OCCOCCOC(=O)C1CC2OC2CC1C(=O)OCCCC (configuration not stated) | -42.5% (inactive)
26 | c1cc2[nH]snc2c2cncc12 | 6.6% (inactive)
27 | COCCN(CCOC)C1C2=C(CCCC2)OS(=O)(=O)C1c1ccccc1 (configuration not stated) | 0.05% (inactive)
